An excerpt weighted towards active compounds, which were near 3.5% of everything screened.
mHTT-CaM PPI inh: mHTT-calmodulin interaction abrogation; 190,000 tested, 3.6% active; P42858; AlphaScreen His-mHTT/GST-CaM binding, luminescence; AID 1671202; inhibition, % at 15 µM
Pf apPOL block: Pf-apPOL DNA polymerase inhibition; Recombinant Pf-apPOL, molecular beacon fluorescence, 1.5 h; inhibition, % at 10 µM; 210,000 tested, 0.25% active; AID 1794808
Each line names hits and unclear results; the compound was inactive in the other large screens. No stated cut-off is given here; in the data, active means inhibition above about 50%; inactive means the rest.

N#CC1=C(N)N(c2ccc([N+](=O)[O-])cc2)C2=C(C(=O)CCC2)C1c1ccc(Br)s1 (stereo not given)	none
CC(C)(C)N=C1Nc2ccccc2NC12CCCN(C(=O)NCc1ccco1)C2 (stereo not given)	none
Oc1ccc(C=Nc2c(-c3ccco3)nc3ccc(Cl)cn23)cc1	mHTT-CaM PPI inh 52.0
O=C(NCCOc1cccc2cccnc12)c1ccc(Cl)cc1Cl	none
CCCCCOc1ccc(NC(=O)CSc2cccc3cccnc23)cc1	mHTT-CaM PPI inh 83
Cc1cccc(Nc2nc(-c3ccc(C)c(C)c3)cs2)c1	mHTT-CaM PPI inh 55
CC(C)(C)N=C1Nc2ccccc2NC12CCCN(C(=O)NCc1cccc(F)c1)C2 (stereo not given)	mHTT-CaM PPI inh 99.5
COCCOc1nc2ccccc2s1	none
COc1ccc(Cc2[nH]n3c(=O)cc(-c4ccc([N+](=O)[O-])cc4)nc3c2-c2ccccc2)cc1	mHTT-CaM PPI inh 71
CC(C)n1cc2cc(C(=O)NCc3ccc(Cl)cc3)sc2c1	mHTT-CaM PPI inh 73.0
COc1cccc(C(C)NC(=O)C2CCN(Cc3cn(C)c4ccccc34)CC2)c1 (stereo not given)	none
CC(=O)Nc1cc(C(=O)NC2CCCC2)c2ccc(C)nc2c1	mHTT-CaM PPI inh 100.3
COc1ccc(N=Cc2cc(Br)ccc2O)cc1Cl	none
O=[N+]([O-])c1cc2c(cc1CNc1ccc3cn[nH]c3c1)OCO2	none
CC(C)(Oc1ccc(Cl)cc1)C(=O)NCCSc1c[nH]c2ccccc12	mHTT-CaM PPI inh 99
COc1cc(C2Nc3c(F)cccc3C3C=CCC32)cc(Br)c1OC (stereo not given)	none
CN1CCN(c2ccc3c(c2)Oc2ccccc2CN(Cc2cn(Cc4ccc(C(F)(F)F)cc4)nn2)S3(=O)=O)CC1	mHTT-CaM PPI inh 72
NC(=O)CSc1nc2ccccc2n1CCOc1ccc(Cl)cc1	mHTT-CaM PPI inh 64.3
Cc1nc(Nc2ccc(F)cn2)sc1C(=O)N1CCN(C2CCCCC2)CC1	none
CN(C)S(=O)(=O)c1ccc(C(=O)N2CC(c3nc(Cc4cccs4)no3)C2)cc1	none
Cc1cccc(C2=N/C(=C\c3ccc([N+](=O)[O-])o3)C(=O)O2)c1	none
Cc1cccc(CNC(=O)c2cnn3c4c(cnc23)CC(C)CC4)c1 (stereo not given)	none
COc1ccc(C2C=C(c3ccc(Cl)cc3)Nc3ncnn32)cc1 (stereo not given)	none
CN(C)c1ccc(C2CC(c3ccccc3)=NN2C(=O)c2ccc(F)cc2)cc1[N+](=O)[O-] (stereo not given)	mHTT-CaM PPI inh 55
CN1OCC(S(=O)(=O)N(C)C2CCCCC2)C1c1ccc(F)cc1 (stereo not given)	none
CCCC(=O)NC(c1cccc([N+](=O)[O-])c1)c1ccc2cccnc2c1O (stereo not given)	mHTT-CaM PPI inh 99
CCCN1C/C(=C\c2cccc(OC)c2OC)C(=O)/C(=C/c2cccc(OC)c2OC)C1	mHTT-CaM PPI inh 50
CC(=O)Nc1cc(C(=O)N2CCN(c3cccc(C)c3)CC2)c2ccc(C)nc2c1	mHTT-CaM PPI inh 68.3
CCCCN1CC(C(=O)NCCc2ccccc2)CC1=O (stereo not given)	none
O=C(c1ccc(F)cc1)N1CCC(CCNS(=O)(=O)c2ccccc2Cl)CC1	none
NC(=O)CNC(=O)C1CCCc2c1[nH]c1ccc(Cl)cc21 (stereo not given)	none
O=C(Nc1c(F)cccc1F)c1cnc2n(c1=O)CCS2	none
Cc1ccc(S(=O)(=O)NCC(C)(O)c2ccccc2)c(C)c1 (stereo not given)	none
CC(=O)Nc1ccc(N=Cc2cc(C)cc(I)c2O)cc1	mHTT-CaM PPI inh 65.0
CC(=O)N1CCc2cc(Br)cc(S(=O)(=O)NC3CCCc4ccccc43)c21 (stereo not given)	none
COc1cccc(CNC(=O)c2c[nH]n3c(=O)c(Cc4ccc(C)cc4)c(C)nc23)c1	mHTT-CaM PPI inh 61
OCC1CC(NCc2c(Cl)cccc2Cl)CC1O (stereo not given)	none
O=C(NCCC(c1ccccc1)c1ccccc1)c1cnc2n(c1=O)CCS2	none
COc1ccc(C(=O)CSc2nc(N)cc(=O)[nH]2)cc1OC	none
CC12CC3CC(C)(C1)CC(CN=Cc1ccc([N+](=O)[O-])cc1)(C3)C2	none
O=C1CC(c2ccccc2)CC2=C1C(c1ccc(Cl)cc1)C1=C(N2)c2ccccc2C1=O (stereo not given)	none
Cc1[nH]nc2c1C(c1ccc(Br)cc1)CC(=O)N2 (stereo not given)	none
O=C(CSc1nnc(C(O)c2ccccc2)n1-c1ccccc1)NC1CCCCC1 (stereo not given)	none
Cc1ccc(C)c(N2CCN(C(=O)CCC(=O)N3CCCn4nc(C)cc43)CC2)c1	none
O=C(CSc1n[nH]c(-c2ccncc2)n1)c1ccc(F)cc1	none
CCC(=O)N1CCCC1c1nc2cc(-c3cccc(F)c3)ccc2o1 (stereo not given)	none
COc1cccc(/C=C2\N=C(c3cccc(OC)c3)OC2=O)c1	none
O=C(c1ccccc1)N1CCCC(c2ccnc(-c3cccc(F)c3)n2)C1 (stereo not given)	none
CCOCC(=O)N1CCC(c2nc(CNC(=O)C3CCC3)cs2)CC1	none
N=C1S/C(=C\c2ccc(-c3ccccc3[N+](=O)[O-])o2)C(=O)N1c1nonc1N	none
COc1ccccc1C(=O)N/C(=C/c1ccc2c(c1)OCO2)C(=O)O	none
Cc1ccc(C)c(NC(=O)CN2CCC3(CC2)N=C(c2ccccc2)C(=O)N3)c1	none
CCC(CC)C(=O)N1CCc2c(c(C(=O)NCc3ccccc3)nn2C)C1	mHTT-CaM PPI inh 51
CC(=O)N1CCCN(C2=Nc3ccc(C)cc3Oc3ccccc32)CC1	mHTT-CaM PPI inh 54
COc1ccc(NC(=O)C2CCN(c3cc(N4CCCC4)ncn3)CC2)cc1Cl	mHTT-CaM PPI inh 53.8
CC(C)c1nc(CN2CCC(N3CCCCC3)CC2)cc(=O)[nH]1	none
COc1ccccc1CNS(=O)(=O)c1ccc2[nH]c(=O)sc2c1	none
CCN1CCN(CC(=O)Nc2ccc(OC(F)(F)F)cc2)C(=O)C1=O	none
Cc1ccc(C2C3C(=O)N(c4cccc(C)c4)C(=O)C3N3CCCN23)cc1 (stereo not given)	none
COc1ccc(C(Nc2cccc(C)n2)c2ccc3ccc(C)nc3c2O)cc1C (stereo not given)	mHTT-CaM PPI inh 89.0
Cc1nn(-c2ccccc2)c2nc(C3CC3)nc(N3CCCC3)c12	none
CC1=C(C(=O)Nc2ccccc2F)C(c2ccccc2)C2=C(CC(c3ccccc3)CC2=O)N1 (stereo not given)	none
COc1cc(OC)c(OC)cc1CNc1ccc(Br)cc1C	mHTT-CaM PPI inh 76.2
Cc1ccc2c(c1)c(=O)c(C(=O)O)cn2C	none
COc1cc(/C=C2/C(=O)ON=C2C)ccc1OCc1ccc(C)cc1	mHTT-CaM PPI inh 70
COC(=O)C1CCN(Cc2cc(=O)oc3cc(C)ccc23)CC1	none
O=C1C(=CC=Cc2ccco2)SC(=S)N1C1CCCCC1	mHTT-CaM PPI inh 77.8
CC(C)C(C(=O)O)N1C(=O)C(=Cc2ccc(C(=O)O)cc2)SC1=S (stereo not given)	none
O=C(NCCCN1CCCC1)c1cc2cn(C3CCCC3)cc2s1	none
COc1ccc2oc(-c3noc(COc4ccc(F)cc4)n3)c(C)c2c1	none
Cc1ccc(S(=O)(=O)N2CCCC(C)(C(=O)NCc3cccc(F)c3)C2)c(C)c1 (stereo not given)	none
CCCCOc1ccc(CNC(=O)C2CCCN(c3nccc(C)n3)C2)cc1 (stereo not given)	none
Cc1ccc(N2COc3cc4c(cc3C2)OCO4)cc1	none
CCN(CC)C(=O)C1CCCN(Cc2ccc([N+](=O)[O-])o2)C1 (stereo not given)	none
N#CC1=C(N)SC(N)=C(C#N)C1c1ccccc1	none
CC(C)(C)c1csc(NC(=O)c2ccc(N3CCOCC3)c([N+](=O)[O-])c2)n1	mHTT-CaM PPI inh 55.0
CCN1C(=O)COc2ccc(-c3noc(-c4ccccc4F)n3)cc21	none
